Key:
Experiment in all cases: SPOT peptide array binding signal intensity (averaged, normalized) (arbitrary units (background-subtracted, floor 0; scale differs between SH3 domains)); higher = stronger binding of the SH3 domain to the peptide
AgAbp1 = target: AgAbp1
Procedure: (§1)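 GST-tagged SH3 domains from S. cerevisiae (Sc), A. gossypii (Ag), C. albicans (Ca) and S. pombe (Sp) were incubated at 10 ug/ml overnight at 4 C on cellulose SPOT membranes carrying 292 synthetic 15-mer peptides mined from the S. cerevisiae proteome (cysteines replaced by serines). Binding was detected with anti-GST antibody, HRP secondary and chemiluminescence, quantified with Genespotter, and reported as normalized spot intensities averaged over biological replicates.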

AgBbc1 = target: AgBbc1
Procedure: as §1

AgBem1-D1 = target: AgBem1-D1
Procedure: as §1

AgBzz1-D1 = target: AgBzz1-D1
Procedure: as §1

AgBzz1-D2 = target: AgBzz1-D2
Procedure: as §1

AgCyk3 = target: AgCyk3
Procedure: as §1

AgFus1 = target: AgFus1
Procedure: as §1

AgHof1 = target: AgHof1
Procedure: as §1

AgHse1 = target: AgHse1
Procedure: as §1

AgLsb1 = target: AgLsb1
Procedure: as §1

AgLsb4 = target: AgLsb4
Procedure: as §1

AgMyo5 = target: AgMyo5
Procedure: as §1

AgNbp2 = target: AgNbp2
Procedure: as §1

AgRvs167 = target: AgRvs167
Procedure: as §1

AgSho1 = target: AgSho1
Procedure: as §1

AgSla1-D1-D2 = target: AgSla1-D1-D2
Procedure: as §1

AgSla1-D3 = target: AgSla1-D3
Procedure: as §1

CaAbp1-D1 = target: CaAbp1-D1
Procedure: as §1

CaAbp1-D2 = target: CaAbp1-D2
Procedure: as §1

CaBbc1 = target: CaBbc1
Procedure: as §1

CaBem1-D1 = target: CaBem1-D1
Procedure: as §1

CaBzz1-D1 = target: CaBzz1-D1
Procedure: as §1

CaBzz1-D2 = target: CaBzz1-D2
Procedure: as §1

CaCyk3 = target: CaCyk3
Procedure: as §1

CaFus1 = target: CaFus1
Procedure: as §1

CaHof1 = target: CaHof1
Procedure: as §1

CaHse1 = target: CaHse1
Procedure: as §1

CaLsb1 = target: CaLsb1
Procedure: as §1

CaLsb4 = target: CaLsb4
Procedure: as §1

CaMyo5 = target: CaMyo5
Procedure: as §1

CaNbp2 = target: CaNbp2
Procedure: as §1

CaRvs167 = target: CaRvs167
Procedure: as §1

CaRvs167-3 = target: CaRvs167-3
Procedure: as §1

CaSho1 = target: CaSho1
Procedure: as §1

CaSla1-D1-D2 = target: CaSla1-D1-D2
Procedure: as §1

CaSla1-D3 = target: CaSla1-D3
Procedure: as §1

ScAbp1 = target: ScAbp1
Procedure: as §1

ScBbc1 = target: ScBbc1
Procedure: as §1

ScBem1-D1 = target: ScBem1-D1
Procedure: as §1

ScBzz1-D1 = target: ScBzz1-D1
Procedure: as §1

ScBzz1-D2 = target: ScBzz1-D2
Procedure: as §1

ScCyk3 = target: ScCyk3
Procedure: as §1

ScFus1 = target: ScFus1
Procedure: as §1

ScHof1 = target: ScHof1
Procedure: as §1

ScHse1 = target: ScHse1
Procedure: as §1

ScLsb1 = target: ScLsb1
Procedure: as §1

ScLsb2 = target: ScLsb2
Procedure: as §1

ScLsb3 = target: ScLsb3
Procedure: as §1

ScLsb4 = target: ScLsb4
Procedure: as §1

ScMyo3 = target: ScMyo3
Procedure: as §1

ScMyo5 = target: ScMyo5
Procedure: as §1

ScNbp2 = target: ScNbp2
Procedure: as §1

ScPex13 = target: ScPex13
Procedure: as §1

ScRvs167 = target: ScRvs167
Procedure: as §1

ScSho1 = target: ScSho1
Procedure: as §1

ScSla1-D1-D2 = target: ScSla1-D1-D2
Procedure: as §1

ScSla1-D3 = target: ScSla1-D3
Procedure: as §1

SpAbp1-D1 = target: SpAbp1-D1
Procedure: as §1

SpBbc1 = target: SpBbc1
Procedure: as §1

SpBzz1-D1 = target: SpBzz1-D1
Procedure: as §1

SpBzz1-D2 = target: SpBzz1-D2
Procedure: as §1

SpCyk3 = target: SpCyk3
Procedure: as §1

SpHof1 = target: SpHof1
Procedure: as §1

SpHof1-2 = target: SpHof1-2
Procedure: as §1

SpHof1-3 = target: SpHof1-3
Procedure: as §1

SpHse1 = target: SpHse1
Procedure: as §1

SpLsb1 = target: SpLsb1
Procedure: as §1

SpLsb4 = target: SpLsb4
Procedure: as §1

SpMyo1 = target: SpMyo1
Procedure: as §1

SpNbp2 = target: SpNbp2
Procedure: as §1

SpPex13 = target: SpPex13
Procedure: as §1

SpRvs167 = target: SpRvs167
Procedure: as §1

SpSla1-D1-D2 = target: SpSla1-D1-D2
Procedure: as §1

SpSla1-D3 = target: SpSla1-D3
Procedure: as §1

GQYRRTIVIPRRFFT
SPOT peptide array binding signal intensity (AgAbp1): 24.5 | SPOT peptide array binding signal intensity (AgBbc1): 25.5 | SPOT peptide array binding signal intensity (AgBem1-D1): 52 | SPOT peptide array binding signal intensity (AgBzz1-D1): 42.5 | SPOT peptide array binding signal intensity (AgBzz1-D2): 21 | SPOT peptide array binding signal intensity (AgCyk3): 42.5 | SPOT peptide array binding signal intensity (AgFus1): 619 | SPOT peptide array binding signal intensity (AgHof1): 68 | SPOT peptide array binding signal intensity (AgHse1): 478 | SPOT peptide array binding signal intensity (AgLsb1): 10 | SPOT peptide array binding signal intensity (AgLsb4): 211 | SPOT peptide array binding signal intensity (AgMyo5): 2.25 | SPOT peptide array binding signal intensity (AgNbp2): 56.5 | SPOT peptide array binding signal intensity (AgRvs167): 14.8 | SPOT peptide array binding signal intensity (AgSho1): 255 | SPOT peptide array binding signal intensity (AgSla1-D1-D2): 763 | SPOT peptide array binding signal intensity (AgSla1-D3): 11 | SPOT peptide array binding signal intensity (CaAbp1-D1): 168 | SPOT peptide array binding signal intensity (CaAbp1-D2): 172 | SPOT peptide array binding signal intensity (CaBbc1): 128 | SPOT peptide array binding signal intensity (CaBem1-D1): 24.5 | SPOT peptide array binding signal intensity (CaBzz1-D1): 60 | SPOT peptide array binding signal intensity (CaBzz1-D2): 45 | SPOT peptide array binding signal intensity (CaCyk3): 81 | SPOT peptide array binding signal intensity (CaFus1): 2340 | SPOT peptide array binding signal intensity (CaHof1): 5 | SPOT peptide array binding signal intensity (CaHse1): 45.8 | SPOT peptide array binding signal intensity (CaLsb1): 7 | SPOT peptide array binding signal intensity (CaLsb4): 94.5 | SPOT peptide array binding signal intensity (CaMyo5): 46.5

RRRRRPHRIERPLSN
SPOT peptide array binding signal intensity (AgAbp1): 25 | SPOT peptide array binding signal intensity (AgBbc1): 170 | SPOT peptide array binding signal intensity (AgBem1-D1): 136 | SPOT peptide array binding signal intensity (AgBzz1-D1): 33 | SPOT peptide array binding signal intensity (AgBzz1-D2): 43 | SPOT peptide array binding signal intensity (AgCyk3): 33 | SPOT peptide array binding signal intensity (AgFus1): 322 | SPOT peptide array binding signal intensity (AgHof1): 28.5 | SPOT peptide array binding signal intensity (AgHse1): 833 | SPOT peptide array binding signal intensity (AgLsb1): 4.25 | SPOT peptide array binding signal intensity (AgLsb4): 160 | SPOT peptide array binding signal intensity (AgMyo5): 2.25 | SPOT peptide array binding signal intensity (AgNbp2): 72 | SPOT peptide array binding signal intensity (AgRvs167): 3.17 | SPOT peptide array binding signal intensity (AgSho1): 37.5 | SPOT peptide array binding signal intensity (AgSla1-D1-D2): 354 | SPOT peptide array binding signal intensity (AgSla1-D3): 1 | SPOT peptide array binding signal intensity (CaAbp1-D1): 454 | SPOT peptide array binding signal intensity (CaAbp1-D2): 512 | SPOT peptide array binding signal intensity (CaBbc1): 300 | SPOT peptide array binding signal intensity (CaBem1-D1): 53.5 | SPOT peptide array binding signal intensity (CaBzz1-D1): 96 | SPOT peptide array binding signal intensity (CaBzz1-D2): 34 | SPOT peptide array binding signal intensity (CaCyk3): 147 | SPOT peptide array binding signal intensity (CaFus1): 525 | SPOT peptide array binding signal intensity (CaHof1): ≤ 0 | SPOT peptide array binding signal intensity (CaHse1): 30.5 | SPOT peptide array binding signal intensity (CaLsb1): 1.5 | SPOT peptide array binding signal intensity (CaLsb4): 108 | SPOT peptide array binding signal intensity (CaMyo5): 2 | SPOT peptide array binding signal intensity (CaNbp2): 394 | SPOT peptide array binding signal intensity (CaRvs167): 12 | SPOT peptide array binding signal intensity (CaRvs167-3): 104 | SPOT peptide array binding signal intensity (CaSho1): 674 | SPOT peptide array binding signal intensity (CaSla1-D1-D2): 27 | SPOT peptide array binding signal intensity (CaSla1-D3): 3.5 | SPOT peptide array binding signal intensity (ScAbp1): 16 | SPOT peptide array binding signal intensity (ScBbc1): 124 | SPOT peptide array binding signal intensity (ScBem1-D1): 98 | SPOT peptide array binding signal intensity (ScBzz1-D1): 7.5 | SPOT peptide array binding signal intensity (ScBzz1-D2): 15 | SPOT peptide array binding signal intensity (ScCyk3): 272 | SPOT peptide array binding signal intensity (ScFus1): 396 | SPOT peptide array binding signal intensity (ScHof1): ≤ 0 | SPOT peptide array binding signal intensity (ScHse1): 1290 | SPOT peptide array binding signal intensity (ScLsb1): 11.2 | SPOT peptide array binding signal intensity (ScLsb2): 6 | SPOT peptide array binding signal intensity (ScLsb3): 690 | SPOT peptide array binding signal intensity (ScLsb4): 7.5 | SPOT peptide array binding signal intensity (ScMyo3): 6.5 | SPOT peptide array binding signal intensity (ScMyo5): 3.25 | SPOT peptide array binding signal intensity (ScNbp2): 437 | SPOT peptide array binding signal intensity (ScPex13): 0.5 | SPOT peptide array binding signal intensity (ScRvs167): 29 | SPOT peptide array binding signal intensity (ScSho1): 430 | SPOT peptide array binding signal intensity (ScSla1-D1-D2): 303 | SPOT peptide array binding signal intensity (ScSla1-D3): 11 | SPOT peptide array binding signal intensity (SpAbp1-D1): 143 | SPOT peptide array binding signal intensity (SpBbc1): 7.25 | SPOT peptide array binding signal intensity (SpBzz1-D1): 91 | SPOT peptide array binding signal intensity (SpBzz1-D2): 1.25 | SPOT peptide array binding signal intensity (SpCyk3): 7 | SPOT peptide array binding signal intensity (SpHof1): 217 | SPOT peptide array binding signal intensity (SpHof1-2): 13 | SPOT peptide array binding signal intensity (SpHof1-3): 456 | SPOT peptide array binding signal intensity (SpHse1): 421 | SPOT peptide array binding signal intensity (SpLsb1): ≤ 0 | SPOT peptide array binding signal intensity (SpLsb4): 336 | SPOT peptide array binding signal intensity (SpMyo1): 3 | SPOT peptide array binding signal intensity (SpNbp2): 418 | SPOT peptide array binding signal intensity (SpPex13): 10 | SPOT peptide array binding signal intensity (SpRvs167): 3.83 | SPOT peptide array binding signal intensity (SpSla1-D1-D2): 5 | SPOT peptide array binding signal intensity (SpSla1-D3): 5

YHSRRHPLALGFKYV
SPOT peptide array binding signal intensity (SpBzz1-D2): 2 | SPOT peptide array binding signal intensity (SpCyk3): 3 | SPOT peptide array binding signal intensity (SpHof1): 42.8 | SPOT peptide array binding signal intensity (SpHof1-2): 10.8 | SPOT peptide array binding signal intensity (SpHof1-3): 386 | SPOT peptide array binding signal intensity (SpHse1): 274 | SPOT peptide array binding signal intensity (SpLsb1): 50.5 | SPOT peptide array binding signal intensity (SpLsb4): ≤ 0 | SPOT peptide array binding signal intensity (SpMyo1): 14.5 | SPOT peptide array binding signal intensity (SpNbp2): 53 | SPOT peptide array binding signal intensity (SpPex13): 52 | SPOT peptide array binding signal intensity (SpRvs167): 66.2 | SPOT peptide array binding signal intensity (SpSla1-D1-D2): 1 | SPOT peptide array binding signal intensity (SpSla1-D3): 23.5

From the supplement of paper PMC4466140
